Assay outcomes deposited in PubChem by National Center for Advancing Translational Sciences (NCATS).
Shown are actives, neighbours in structure and some others; about 12% of the full set was active somewhere.
Sfp inh: qHTS Assay for Inhibitors of Bacillus subtilis Sfp phosphopantetheinyl transferase (PPTase) | Biochemical Sfp PPTase activity, qHTS | Potency, µM, for inactives: largest response in the series, negative = inhibition, actives largely listed as inhibitors | AID 1490, 2009 | hit rate 3.5% among 310,000 | 4'-phosphopantetheinyl transferase ffp (Bacillus subtilis), Q9F4F7;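 also: the enzyme is Sfp with the accession as filed and its product quenches rhodamine fluorescence; 0% = enzyme reaction without inhibitor and -100% = no enzyme wells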
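Sfp 15 nM + cpd, 15 min RT; start w/ rhodamine-CoA 5 uM, BHQ-2-YbbR 12.5 uM (final); 50 mM Hepes pH 7.6, 10 mM MgCl2, 0.01% NP-40, 0.01% BSA; read 525/598 nm at 0 and 30 min.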
G9a inh: qHTS Assay for Inhibitors of Histone Lysine Methyltransferase G9a. Histone-lysine N-methyltransferase EHMT2 (Homo sapiens), Q96KQ7. G9a H3K9 monomethylation, AlphaScreen, 2 h. Potency, µM (top dose mostly 102 µM), inactives show at the top dose activity, negative = inhibition, usual class: inhibitors. hit rate 8.8% among 350,000. AID 504332, 2011; also: % is scaled to controls: 0 for no effect and ±100 for the full control effect; nearly all actives have a fitted effect of over 75% in size
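G9a (20 nM) preincubated 15 min RT with compounds, then 500 nM biotinylated H3K9 peptide and 20 uM SAM added; 2 h RT reaction. Monomethyl-H3K9 product detected by AlphaScreen with anti-H3K9me1 antibody, streptavidin donor and anti-rabbit IgG acceptor beads.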
HP1b chromo inh: HTS for Inhibitors of HP1-beta Chromodomain Interactions with Methylated Histone Tails; hit rate 0.56% among 390,000; Potency, µM (series often up to 114 µM), for inactives: top-dose activity change, negative = inhibition, most hits filed as inhibitors; AlphaScreen HP1-beta / biotin-H3K9me3 peptide binding; Chromobox protein homolog 1 (Homo sapiens), P83916; also: nearly all actives have a fitted effect of over 70% in size
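Compound inhibition of the preformed complex between 50 nM HP1-beta and 50 nM biotinylated H3K9me3 peptide was read by AlphaScreen. Buffer was PBS pH 7.4 with 0.01% Tween-20. Incubations ran 30 min at room temperature, with 10 ug/mL donor/acceptor beads.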
JMJD2A Tudor inh: qHTS Assay for Inhibitors of JMJD2A-Tudor Domain. Lysine-specific demethylase 4A (Homo sapiens), O75164. AlphaScreen JMJD2A-Tudor / H3K4me3 peptide binding. Potency, µM (series often up to 114 µM), for the others: at the top dose activity change, negative = inhibition, hits mostly inhibitors. hit rate 4.4% among 390,000; also: % is scaled to controls: 0 for no effect and ±100 for the full control effect; nearly all actives have a fitted effect of over 50% in size
Target sequence (O75164 whole entry, looked up, the tested form may be a part): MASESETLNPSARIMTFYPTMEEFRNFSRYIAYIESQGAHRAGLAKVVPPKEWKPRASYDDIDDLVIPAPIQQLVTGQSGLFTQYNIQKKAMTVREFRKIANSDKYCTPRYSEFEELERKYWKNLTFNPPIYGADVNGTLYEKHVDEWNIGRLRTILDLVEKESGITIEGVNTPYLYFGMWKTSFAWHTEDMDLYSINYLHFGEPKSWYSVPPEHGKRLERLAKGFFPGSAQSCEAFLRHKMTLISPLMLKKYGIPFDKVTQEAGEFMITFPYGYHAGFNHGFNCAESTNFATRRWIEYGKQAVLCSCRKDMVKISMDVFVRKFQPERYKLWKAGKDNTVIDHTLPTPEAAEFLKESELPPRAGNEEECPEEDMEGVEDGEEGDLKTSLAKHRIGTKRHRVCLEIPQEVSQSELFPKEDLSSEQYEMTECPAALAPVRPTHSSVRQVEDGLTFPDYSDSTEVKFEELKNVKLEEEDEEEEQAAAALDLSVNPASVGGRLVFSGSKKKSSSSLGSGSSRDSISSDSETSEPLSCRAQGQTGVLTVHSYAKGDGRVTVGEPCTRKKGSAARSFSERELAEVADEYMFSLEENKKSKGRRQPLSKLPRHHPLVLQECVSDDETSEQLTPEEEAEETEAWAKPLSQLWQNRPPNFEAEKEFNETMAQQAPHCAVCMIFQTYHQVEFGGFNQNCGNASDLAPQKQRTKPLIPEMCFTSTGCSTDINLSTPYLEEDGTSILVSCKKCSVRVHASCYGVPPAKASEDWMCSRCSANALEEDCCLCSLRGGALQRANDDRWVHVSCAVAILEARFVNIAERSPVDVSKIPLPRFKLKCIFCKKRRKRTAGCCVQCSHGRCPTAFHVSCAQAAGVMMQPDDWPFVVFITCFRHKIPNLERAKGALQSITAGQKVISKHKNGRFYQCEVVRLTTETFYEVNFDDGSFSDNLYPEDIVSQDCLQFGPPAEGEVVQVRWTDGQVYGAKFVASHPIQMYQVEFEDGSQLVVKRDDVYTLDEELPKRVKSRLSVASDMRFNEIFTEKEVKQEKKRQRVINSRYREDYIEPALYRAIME
BAZ2B inh: qHTS Assay for Inhibitors of BAZ2B. AlphaScreen BAZ2B-H3K14Ac peptide displacement. Potency, µM (series often up to 114 µM), inactives show at the top dose activity change, negative = inhibition, usual class: inhibitors. hit rate 4.4% among 360,000. AID 504333, 2011; also: % is scaled to controls: 0 for no effect and ±100 for the full control effect; nearly all actives have a fitted effect of over 60% in size
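Inhibition is scored as reduced AlphaScreen emission. The BAZ2B/b-H3(5-23)K14Ac complex (50 nM each) in PBS pH 7.4, 0.01% Tween-20 meets compound (up to 110 uM) for 30 min at RT before bead addition.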
PLK1 PBD block: qHTS for Inhibitors of PLK1-PDB (polo-like kinase 1 - polo-box domain): Primary Screen; hit rate 2.8% among 360,000; AID 720504, 2013; Plk1 PBD binding of FITC phosphopeptide, fluorescence polarization; Potency, µM, inactives show max response, negative = inhibition, usual class: inhibitors; also: series mostly up to about 57 µM; % is scaled to controls: 0 for no effect and ±100 for the full control effect; nearly all actives have a fitted effect of over 65% in size
Active calls of the source: *; ? = inconclusive; / = no result shown; ! = not active in a repeat; [ ] = another dose, or the depositor's remark. Calls follow the shape of the dose curve; as a rule, active = well fitted curve in the direction sought with a large enough effect; inconclusive = small, poorly fitted or top-dose-only effect, or another doubt; inactive = no such curve, though single readings can be large; an effect the other way counts as inactive or inconclusive. Potency is read from the fitted curve at half-maximal effect.

SMILES	Sfp inh	G9a inh	HP1b chromo inh	JMJD2A Tudor inh	BAZ2B inh	PLK1 PBD block
CCn1c(CCNC(=O)c2ccccc2Cl)n[nH]c1=S	6.4%	/	33.2%	39.8µM*	3.9%	-3.2%
COc1ccc(CN2CCC(N3CC(C)OC(C)C3)CC2)c(OC)c1OC (stereo not given)	56.2µM*	/	?	20µM*	?	-2.4%
COc1ccccc1NC(=O)c1oc2ccccc2c1NC(=O)c1ccc(S(=O)(=O)N(C)C)cc1	/	-26.5%[59 µM]	44.6%	-7.0%	-0.9%	/
COc1ccc(CNC(=S)Nc2ccccc2C)cc1	15.3%	23.2%[59 µM]	-3.1%	?	-6.0%	16.8µM*
Cc1ccc(-c2cc(-c3ccccc3Cl)[nH]n2)c(O)c1	18.2%	16.4%[59 µM]	35.0%	-20.1%	7.7%	0.8%
COc1ccc(NS(=O)(=O)c2cc(NC(=O)c3ccco3)ccc2N2CCCC2)cc1	-11.5%	39.8µM*	7.4%	-15.7%	-7.2%	1.8%
C#CCOCCOCCOCCNc1nc(N2CCN(C(=O)[C@H]([C@@H](C)CC)n3cc([C@@H](N)CC(C)C)nn3)CC2)nc(N2CCN(C(=O)[C@H](Cc3ccc(O)cc3)n3cc([C@@H](N)C(C)CC)nn3)CC2)n1 (stereo not given in full)	2.9%	6.3%[12.7 µM]	12.3%	?	79.4µM*	-13.8%
CC(=O)CC[N+](C)(C)C	/	/	79.4µM*	-0.7%	/	-14.9%
CCOC(=O)c1[nH]c(C)c(C(=O)N2CCc3c([nH]c4ccccc34)C2c2ccccn2)c1C (stereo not given)	-7.5%	7.8%[0.501 µM]	-24.1%	?	50.1µM*	-3.3%
Cc1cc(=O)c2c(O)c3c(O)cc(=O)c4c3c3c(cc(O)c1c23)C(C)(C)C=4O	56.2µM*!	/	/	/	/	/
O=C(NC(=S)NCC1CCCO1)c1ccccc1Br (stereo not given)	2.7%	13.2%[59 µM]	15.2%	-4.0%	0.9%	-4.7%
S=C(NCc1ccc(Cl)cc1)Nc1ccccc1Cl	3.7%	29.3%[59 µM]	38.5%	1.6%	-1.9%	-6.5%
COC(=O)c1cn(NC(=O)c2ccc(OC)c(OC)c2)c(=O)c2ccccc12	1.3%	3.1%[59 µM]	11.8%	-18.1%[57.1 µM]	-3.0%	-5.7%
Cc1ccc(-n2c(Cc3ccccc3)n[nH]c2=S)cc1	-15.6%	2.24µM*	-5.1%	7.08µM*	-22.6%	-8.5%
COc1ccc(-n2c(=S)[nH]c3cc(C(=O)NCCCN4CCOCC4)ccc3c2=O)cc1OC	-22.0%	35.5µM*	33.8%	22.4µM*	?	-6.1%
Cc1ccc2c(c1)NC(=O)c1cccnc1N2	11.1%	44.7µM*	-8.4%	-24.5%	3.0%[57.1 µM]	-14.5%
CC(=C(CCOP(=O)(O)O)SC(=O)c1ccccc1)N(C=O)Cc1cnc(C)nc1N	11.8%	26.2%[21.5 µM]	/	/	/	/
CCc1ccc(OC(C)C(=O)Nc2c(C(=O)c3ccccc3)oc3ccccc23)cc1 (stereo not given)	/	75.4%[59 µM]	94.7%	58.4%	18.0%	/
O=C(CSc1nnc(COc2ccccc2)o1)Nc1ccc(F)cc1	8.3%	3.1%	28.3%	10.9%	6.9%	3.6%
CCN(CC)S(=O)(=O)c1ccc(C(=O)Nc2ccc(Cc3ccncc3)cc2)cc1	25.2%	1.8%	22.7%	-16.3%	-37.7%	-17.8%
c1ccc(-c2cnnc(SCc3cn4cccnc4n3)n2)cc1	?	?	39.5%	2.9%	-0.5%	-6.2%
COc1ccc(N2CCN(CCCNC(=O)Cn3c(=O)c4cccn4c4cccnc43)CC2)cc1	12.7%	39.8µM*	-12.0%	50.1µM*	31.6µM*	2.5%
O=C(Cn1c(=O)c2cccn2c2cccnc21)NCCCN1CCN(c2ccc(F)cc2)CC1	16.0%	?	22.6%	-32.6%	-32.3%	-4.8%
Cc1ccc(NC(=O)CSc2nnc(-c3ccccn3)n2N)cc1F	2.0%	-1.4%	13.3%	-8.3%	-19.2%	4.8%
N#C/C(=C/c1cc(Cl)c(O)c(Cl)c1)C(=O)N1CCCCC1	3.1%	27.1%[59 µM]	26.2%	-14.5%	-4.2%	-7.3%
Cc1occc1C(=O)Nc1ccc(S(N)(=O)=O)cc1	-6.7%	/	?	22.4µM*	-12.6%	21.2µM*
Cc1cc(NC(=S)N(CCN2CCCCC2)Cc2ccco2)ccc1Cl	-70.1%	39.8µM*	4.4%	-22.1%	?	-18.2%
COCCn1c(C)cc(O)c(C(c2ccccc2)N2CCN(c3ccc(F)cc3)CC2)c1=O (stereo not given)	/	?	37.9%	-21.5%	45.2%	/
